# Screening data from PubChem BioAssay.
# The list is not random: actives were taken first. Their share in the collection is about 3.6%.
# Anthrax LF inh2 = blocks Bacillus anthracis lethal factor protease; P15917; multiplex microsphere protease cleavage assay, LF; inhibition, % at 10 µM; actives 0.12% (n = 360,000); AID 588501; note: plate controls were buffer without enzyme for full effect and enzyme alone for no effect
# Target sequence (P15917 whole entry, looked up): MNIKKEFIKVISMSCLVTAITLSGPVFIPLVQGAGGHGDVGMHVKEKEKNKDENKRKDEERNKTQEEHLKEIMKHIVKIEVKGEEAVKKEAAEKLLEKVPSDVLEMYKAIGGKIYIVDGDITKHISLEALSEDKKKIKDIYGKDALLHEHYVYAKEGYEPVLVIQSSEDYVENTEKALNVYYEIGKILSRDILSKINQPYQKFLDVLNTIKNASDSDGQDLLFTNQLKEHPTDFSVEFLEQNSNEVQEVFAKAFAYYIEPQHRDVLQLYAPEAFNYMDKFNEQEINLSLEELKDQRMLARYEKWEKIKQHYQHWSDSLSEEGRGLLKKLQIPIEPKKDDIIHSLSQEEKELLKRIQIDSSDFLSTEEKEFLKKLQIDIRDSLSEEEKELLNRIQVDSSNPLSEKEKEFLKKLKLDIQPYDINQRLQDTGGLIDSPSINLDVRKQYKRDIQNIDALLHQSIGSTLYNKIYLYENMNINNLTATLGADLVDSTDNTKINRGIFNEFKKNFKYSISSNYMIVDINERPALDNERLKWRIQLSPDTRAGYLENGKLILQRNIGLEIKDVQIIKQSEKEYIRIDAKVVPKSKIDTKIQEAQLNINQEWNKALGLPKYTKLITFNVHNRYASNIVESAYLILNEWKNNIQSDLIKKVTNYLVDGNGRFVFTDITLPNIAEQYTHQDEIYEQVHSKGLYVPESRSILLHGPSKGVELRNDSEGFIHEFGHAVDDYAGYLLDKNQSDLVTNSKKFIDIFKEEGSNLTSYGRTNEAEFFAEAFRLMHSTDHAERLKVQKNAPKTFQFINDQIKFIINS
# Bead autofluor = compound fluorescence in toxin protease inhibitor counterscreen; compound autofluorescence counterscreen, microsphere flow cytometry; active compounds read high; fluorescence intensity (test concentration not listed); actives 3.1% (n = 360,000); AID 624483; in the data active = fluorescence intensity above about 16000; inconclusive = no clear call, values can overlap the other calls
# BoNT-F LC inh = BoNT F light chain protease inhibition. actives 0.22% (n = 360,000). AID 588497. inhibition, % at 10 µM. Multiplex microsphere protease cleavage assay, flow cytometry; in the data active = inhibition above about 35%, passing the limit was not always enough; inconclusive = no clear call, values can overlap the other calls; note: plate controls were buffer without enzyme for full effect and enzyme alone for no effect
# BoNT A protease = inhibitors of Botulinum neurotoxin A light chain protease. multiplex microsphere protease substrate cleavage, flow cytometry. inhibition, % at 10 µM. actives 0.17% (n = 360,000); note: plate controls were buffer without enzyme for full effect and enzyme alone for no effect
# 3CLpro inhibitor = SARS-CoV 3CLpro protease inhibition | recombinant SARS-CoV 3CLpro, quenched FRET peptide cleavage | inhibition, % at 6 µM | actives 0.14% (n = 290,000); in the data active = inhibition above about 12%
# BJeLR viability = BJeLR cell viability loss | BJeLR (HRASV12) viability, CellTiter-Glo ATP luminescence, 48 h | actives 0.17% (n = 300,000) | AID 1554 | inhibition, % (test concentration not listed); in the data active = inhibition above about 50%; inconclusive = no clear call, values can overlap the other calls
# * hit, by the source's call; ? = inconclusive; / = not tested or not shown; ! = a repeat was not active. Cut-off read from the data, not from the text of the source, unless noted: active = inhibition above about 30%; inconclusive = no clear call, values can overlap the other calls; inactive = below that.
SMILES,Anthrax LF inh2,Bead autofluor,BoNT-F LC inh,BoNT A protease,3CLpro inhibitor,BJeLR viability
COCCOC(=O)C1=C(C)Nc2ncnn2C1c1ccccc1 (configuration not stated),1,4425,-3,-1,-5,0
Cc1ccc(-c2noc(C3CCCN(C(=O)c4c(F)cccc4F)C3)n2)cc1 (configuration not stated),-7,21313*,4,2,0,-1
Cc1sc(N)nc1-c1c(C)n(C)c2ccccc12,20,3148,24,4,-4,0
COc1ccc(-c2cnn3c4c(c(C)nc23)CCN4C2CCCC2)cc1OC,-2,17372*,-4,-2,-1,0
COc1ccccc1C(=O)NC(CCSC)C(=O)NCC(c1ccco1)N(C)C (configuration not stated),-1,21152*,-3,-1,-3,2
CN(C)S(=O)(=O)c1ccc(S(=O)(=O)N(CC(=O)Nc2ccccc2)Cc2ccco2)cc1,1,2480,-3,0,-6,-7
COc1ccc(CNC(=O)CSc2nnc(NC(=O)c3ccccc3F)s2)cc1,-2,5445,3,0,-1,-2
Cc1cccc2cc(C(c3nnnn3Cc3ccccc3)N3CCCc4ccccc43)c(=O)[nH]c12 (configuration not stated),5,23808*,2,?,3,19
O=c1c2ccccc2nc(/C=C/c2ccc([N+](=O)[O-])o2)n1CCCO,8,3979,-18,4,-3,52*
Cc1cc(C)n(C(=O)c2c([N+](=O)[O-])c(C)nn2C)n1,-1,24146*,-4,-4,3,5
Cn1ncc(Br)c1C(=O)Nc1c(F)c(F)cc(F)c1F,-1,21682*,-1,?,0,-2
Cc1cc(=O)oc2c3c(cc(OCC(=O)Nc4cccnc4)c12)OC(C)(C)CC3,-2,5571,-6,0,-4,-6
O=C(CCS(=O)(=O)c1ccc(Br)s1)NCc1ccc2c(c1)OCO2,0,22950*,1,?,0,0
O=C(NCCCn1ccnc1)/C(=C\c1ccc(Br)cc1)NC(=O)c1ccccc1F,1,4324,-1,1,4,3
CCOC(=O)CSc1nc(-c2ccccn2)ncc1OC,-4,4516,8,-2,-6,-9
CCc1nc2c(OCc3ccc4c(c3)OCO4)cccn2c1N(C=O)Cc1ccc(OC)cc1,5,3733,2,0,/,/
Cc1ccc2cc(C(c3nnnn3C3CCCC3)N(Cc3cccnc3)Cc3ccco3)c(=O)[nH]c2c1 (configuration not stated),-2,11893,0,1,3,-8
CCN1C(c2ccccc2)=C(c2ccccc2)S/C1=C\C=C1/SC(=S)N(C)C1=O,44*,5010,-13,98*,0,14
CCCOc1ccc(-c2nnn(CC(=O)N3CCCCC3)n2)cc1,2,4558,-8,0,-1,7
CC(=O)C1CCC2C3C=CC4=CC(=O)CCC4(C)C3CCC12C (configuration not stated),-2,4378,0,-1,/,/
COc1cccc(N2CCN(C(=O)C3CCCN(S(=O)(=O)c4ccc5c(c4)oc(=O)n5C)C3)CC2)c1 (configuration not stated),-3,4120,-5,-2,8,17
CCn1c(SCC(=O)Nc2cc(C)on2)nc2sc3c(c2c1=O)CCCC3,-1,10211,0,1,-3,11
O=C(N1CCN(c2ccccc2)CC1)C(F)(F)C(F)(F)F,-4,19895*,0,0,2,0
O=C(C1CCC(=O)N1Cc1ccccc1Cl)N1CCC2(CC1)OCCO2 (configuration not stated),0,20370*,8,5,-2,-3
Cc1ccsc1C1C2=C(CCCC2=O)Nc2ncnn21 (configuration not stated),2,22735*,-3,0,-1,/
SMILES,Anthrax LF inh2,Bead autofluor,BoNT-F LC inh,BoNT A protease,3CLpro inhibitor,BJeLR viability
CC(C)(C)OC(=O)N1Cc2ccccc2C[C@H]1C(=O)NCC(=O)NCC1CCCO1 (some centres not stated),-3,5938,-4,-1,-7,4
CC(C)=CC(=O)Nc1ccccc1Br,-4,17220*,-5,-4,1,0
CCNC(=S)NNC(=O)c1cc(-c2cc(C)ccc2C)nc2ccccc12,-1,19654*,3,1,3,-5
CC(C)(C)NC(=O)CN(C(=O)Cn1nnc(-c2ccccc2F)n1)c1cccc2c1CCCC2,-1,17013*,-2,-1,2,-2
Cc1ccc(C(=O)Nc2ccc(Cl)cc2C(=O)c2ccccc2)cc1,-1,23597*,-4,1,-2,/
COc1ccc(C)cc1NC(=O)CSc1nnc(CC(=O)Nc2cccc(C(F)(F)F)c2)n1C,-2,7882,-5,0,-4,-2
CCOC(=O)C1CCN(C(=O)N(C)C)CC1,-3,23160*,1,0,0,-4
COCc1nnc(NC(=O)c2cc(Cl)ccc2OC)s1,-1,23665*,-5,-2,-5,7
CCOc1nc(-c2ccc(Cl)cc2Cl)ccc1C#N,-32,?,-15,-2,4,-10
CCN(CC)c1cc(C)c(C#N)c2nc3ccccc3n12,-11,4281,?,-8,0,12
CCN(CC)C(=O)C1CCCN(Cc2ccc3c(c2)OCO3)C1 (configuration not stated),-6,2466,4,0,1,12
CCCC1NC(=O)c2cccnc2-n2c1nc1ccc(Cl)cc1c2=O (configuration not stated),0,3631,-7,0,/,/
O=c1[nH]n(-c2ccc(Cl)cc2)c(=O)c(Cl)c1Cl,0,21602*,-3,?,-2,4
Nc1c(C(=O)NC23CC4CC(CC(C4)C2)C3)sc2nc3c(c(C(F)(F)F)c12)CCC3,-2,24363*,-3,?,6,-2
CCCOc1ccc(-c2nnn(CC(=O)OCC)n2)cc1,-6,22991*,-1,-1,2,-3
CCCn1c(=S)[nH]c2cc(C(=O)N3CCN(C)CC3)ccc2c1=O,-5,3515,6,0,/,/
C=CCOc1ccc(C2C(C(=O)c3cccs3)=C(O)C(=O)N2c2nnc(C)s2)cc1 (configuration not stated),1,7000,170*,-1,-9,4
Cc1ccc(C(=O)OCC(=O)N2CCC(C)CC2)cc1S(=O)(=O)N1CCOCC1,-8,3543,0,0,/,/
COc1nc(NC(C)(C)C)nc(Oc2ccc(=O)n(-c3ccccc3)n2)n1,0,21751*,-1,0,0,0
Cc1cc(C=C2C(=O)c3ccccc3C2=O)c(C)n1-c1ccc(Cl)cc1,5,20919*,1,2,-9,7
Cc1ccc(Oc2nnc(-c3ccccc3)c3ccccc23)cc1,-4,21278*,6,6,2,6
